# Rows were chosen to be rich in hits. Some 7.5% of all compounds tested hit in one or more screens of this group.
# NPC1 promoter act – qHTS Assay for NPC1 Promoter Activators | Huh7 NPC1 promoter luciferase reporter, 24 h | Potency, µM (highest dose often 9.22 µM), for the others: at the highest dose activation, usual class: activators | hit rate 2.4% among 320,000; further: % of control where 0% means no effect; nearly all actives have a fitted effect of over 60% in size
#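 Luminescence read-out of NPC1 promoter-driven luciferase in stably transfected Huh7 cells; compounds delivered in DMSO and left 24 h at 37C, 5% CO2, qHTS titration format.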
# Rab9 promoter act – qHTS Assay for Rab9 Promoter Activators | Huh7 Rab9 promoter-luciferase reporter, luminescence, 24 h | Potency, µM (titrated, usually from 9.22 µM), without a hit: at the highest dose activation, negative = inhibition, hits mostly activators | hit rate 2.8% among 320,000; further: % of control where 0% means no effect; nearly all actives have a fitted effect of over 60% in size
#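 Measured in stably transfected Huh7 cells bearing a Rab9 promoter–luciferase construct: 24 h compound treatment at 37 °C, followed by luminescence detection.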
# FLuc counter – qHTS profiling assay for firefly luciferase inhibitor/activator using purifed enzyme and Km concentrations of substrates (counterscreen for miR-21 project) | Luciferin 4-monooxygenase (Photinus pyralis), P08659 | purified FLuc, Km substrates, luminescence inhibition | Potency, µM (doses to about 57.5 µM), inactives show at the top dose activity change, negative = inhibition, actives largely listed as inhibitors | hit rate 6.9% among 360,000 | AID 588342, 2011;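 further: plate controls were vehicle for no effect and reference inhibitor for full effect; nearly all actives have a fitted effect of over 55% in size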
# Target sequence (P08659 whole entry, looked up): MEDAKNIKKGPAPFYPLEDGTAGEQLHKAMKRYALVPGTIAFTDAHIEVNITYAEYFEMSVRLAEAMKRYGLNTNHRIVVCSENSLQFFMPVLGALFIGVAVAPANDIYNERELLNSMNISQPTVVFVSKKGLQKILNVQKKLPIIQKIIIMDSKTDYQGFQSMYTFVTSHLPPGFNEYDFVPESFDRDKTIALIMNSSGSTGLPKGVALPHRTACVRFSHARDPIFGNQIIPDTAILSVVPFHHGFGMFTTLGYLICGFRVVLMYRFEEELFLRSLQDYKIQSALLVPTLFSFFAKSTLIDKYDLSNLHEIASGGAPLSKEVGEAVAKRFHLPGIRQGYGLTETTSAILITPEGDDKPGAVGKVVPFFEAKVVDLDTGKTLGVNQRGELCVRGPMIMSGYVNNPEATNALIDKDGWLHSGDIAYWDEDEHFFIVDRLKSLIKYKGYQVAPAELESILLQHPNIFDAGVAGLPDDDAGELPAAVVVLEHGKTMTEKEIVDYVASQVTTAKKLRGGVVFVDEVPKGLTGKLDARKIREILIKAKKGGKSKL
#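 Purified P. pyralis luciferase, 10 nM final, with Km-level 10 uM D-luciferin and 10 uM ATP in 50 mM Tris acetate pH 7.5, 10 mM Mg acetate, 0.01% Tween-20, 0.05% BSA; 6-point qHTS titration about 60 µM downward; luminescence read.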
# SMN2 splice enh – qHTS Assay for Enhancers of SMN2 Splice Variant Expression; HEK293 SMN2-luciferase splicing reporter, luminescence, 30-36 h; Potency, µM (top dose mostly 46.1 µM), inactives show at the top dose activity change, positive = activation, actives largely listed as activators; hit rate 2.8% among 210,000; AID 1458, 2008; further: % of control where 0% means no effect; nearly all actives have a fitted effect of over 55% in size
#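 qHTS luciferase splicing reporter: luminescence rises when SMN2 exon 7 is included in transfected HEK293 cells. Compound exposure lasted 30-36 h at 37C, with 4.5 mM final sodium butyrate as control, followed by a ONE-Glo read.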
# ELG1 genotox – qHTS screen for small molecules that induce genotoxicity in human embryonic kidney (HEK293T) cells expressing luciferase-tagged ELG1. HEK293T ELG1-luciferase reporter, luminescence, 16 h. Potency, µM (doses to about 46 µM), for the others: at the highest dose activity change, positive = activation, actives largely listed as activators. hit rate 1.3% among 330,000; further: % of control where 0% means no effect; nearly all actives have a fitted effect of over 60% in size
#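 Step 1: seed 2,000 HEK293T ELG1-luciferase cells per well. Step 2: add compound or DMSO, incubate 16 hr at 37 °C. Step 3: ONE-Glo, 30 min at room temperature, read luminescence.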
# Numbers without * were called inactive; u = inconclusive; x = no result shown; [ ] = another dose, or the depositor's remark. The call rests on the fitted dose curve; in most records, active means well fitted curve in the direction sought with a large enough effect; inconclusive means small, poorly fitted or top-dose-only effect, or another doubt; inactive means no such curve, though single readings can be large; an effect the other way counts as inactive or inconclusive. Potency means the concentration at half of the fitted maximal effect.
SMILES,NPC1 promoter act,Rab9 promoter act,FLuc counter,SMN2 splice enh,ELG1 genotox
Cc1ccc(S(=O)(=O)N(C)C)cc1-n1c(SCC(=O)Nc2ccccc2)nc2ccccc2c1=O,-4.1%,-4.9%,0.5%,-2.1%[1.84 µM],-0.4%
COc1ccc2cc3cc(C(=O)N4CCCCCC4)oc3nc2c1,0.891µM*,0.501µM*,1.9µM*,x,2.59µM*
CC(CCc1ccccc1)NC(=O)C1CCN(S(=O)(=O)c2ccc(F)cc2)CC1 (stereo not given),-1.4%,2.0%,3.8%,x,-8.1%
O=c1[nH][nH]c2c(N=Cc3ccccc3O)ccc(F)c12,0.3%,-7.7%,19µM*,x,-6.3%
COC(=O)c1cc(S(=O)(=O)NCCc2ccc(SC)cc2)c[nH]1,-1.7%,-5.3%,3.4%,x,-8.8%
Cc1cc(NC(=O)c2cc3cccc([N+](=O)[O-])c3[nH]2)ccc1F,2.51µM*,2.24µM*,5.36µM*,x,u
N#C/C(=C\c1ccc(-c2ccccc2)o1)C(=O)Nn1cnnc1,-1.4%,-1.4%,19µM*,-1.9%,1.3%
Fc1ccc2nc3[nH]c4ccccc4c3nc2c1,3.16µM*,3.16µM*,1.9µM*,15.8µM*,u
CC(C)(C)c1ccc(-c2nnc(SCC(=O)NC3CC3)o2)cc1,u,u,4.26µM*,x,10.2%
COc1cccc(C(=O)Nc2nnc(-c3ccc(OC)cc3OC)s2)c1,-0.9%,5.7%,-9.6%,x,u
N#Cc1ccc(OC(=O)C2CCN(C3=NS(=O)(=O)c4ccccc43)CC2)cc1,-2.7%,-0.9%,3.3%,x,0.4%
CCOC(=O)c1cc(-c2ccc(C)c([N+](=O)[O-])c2)nc2c1c(=O)n(C)c(=O)n2C,-2.2%,-7.4%,0.8%,-4.8%,-3.3%
Cc1cc(-c2ccccc2)nc(N/N=C/c2ccc(O)cc2O)n1,2.6%,4.0%,u,x,0.0%
O=C(NCC1CCCO1)c1cc(-c2ccc(F)cc2)no1 (stereo not given),22.8%,3.16µM*,u,x,u
O=C(Nc1nc2cc3c(cc2s1)OCCO3)c1ccco1,u,0.794µM*,0.107µM*,x,u
COc1ccc(C(=O)/C=C/c2ccc(OC3CSC3)cc2)cc1OC,-2.6%,-5.0%,u,-90.5%,5.7%
COc1cccc(-c2nnc(SCC(=O)N3CCOCC3)o2)c1,u,3.98µM*,u,21.3%,10.3%
CCN1C(=O)N/C(=C/c2cc(C)n(Cc3ccccc3)c2C)C1=O,u,u,3.38µM*,29.9%,18.4%
Cc1ccc(C(=O)CC(=O)c2ccccc2)cc1,2.51µM*,2.24µM*,9.53µM*,x,24.8%
COc1ccc2c(=O)c(-c3ccccc3)coc2c1,0.708µM*,0.794µM*,3.01µM*,11.2µM*,0.6%
COCCNC(=O)c1ccc2c3n(nc2c1)-c1ccc(C)cc1CO3,0.708µM*,1.12µM*,6.75µM*,x,u
O=C(Cc1nc2ccccc2[nH]1)N/N=C/c1ccccc1,5.0%,8.2%,15.1µM*,x,1.3%
O=C(Cn1cc(SCc2ccccc2)c2ccccc21)N1CCCCCC1,x,x,-18.5%,x,x
O=C(Nc1ccc(Cl)cc1)C(Cl)C(=O)c1ccccc1 (stereo not given),2.4%,16.9%,15.1µM*,x,u
CCOc1ccc(NC(=O)n2ncc3c(C)cccc32)cc1,0.447µM*,1.41µM*,1.35µM*,x,u
SMILES,NPC1 promoter act,Rab9 promoter act,FLuc counter,SMN2 splice enh,ELG1 genotox
O=C(CCSc1ccccc1Cl)Nc1cccc([N+](=O)[O-])c1,16.4%,22.3%,u,u,u
COc1ccc(Cn2c(CNS(=O)(=O)c3ccc(Cl)s3)nc3cccnc32)cc1,x,x,-16.1%,x,x
COc1cc(OC)c(NC(=O)c2ccccc2F)cc1Cl,5.7%,14.2%,u,13.1%,2.7%
CC(Oc1ccccc1)C(=O)Nc1nc(-c2ccccn2)cs1 (stereo not given),-15.4%,-16.6%,-26.0%,x,15.5%
CCN(C(=O)Cn1cnc2c1c(=O)n(C)c(=O)n2C)C1CCCCC1,-1.0%,-5.2%,-2.1%,x,1.4%
Cc1csc(NC(=O)c2ccc3ccccc3n2)n1,0.501µM*,1.12µM*,1.07µM*,x,u
Cc1cccc(NC(=O)c2ccc3c(=O)n4c(nc3c2)CCCCC4)n1,1.26µM*,0.501µM*,4.78µM*,x,u
O=C(Cc1ccc(Br)cc1)Nc1nc2ccccc2[nH]1,13.1%,2.8%,-13.8%,x,6.8%
O=C(Nc1cccnc1)c1ccc(CSc2ccccc2)cc1,1.9%,24.0%,-15.5%,x,9.3%
CCCc1ccc(NC(=O)C2CCN(c3cnccn3)CC2)cc1,-7.5%,-8.3%,-0.3%,x,-0.9%
O=C(Cn1cnnn1)OCC(=O)c1ccc(Cl)s1,0.4%,-2.5%,0.3%,-8.1%,0.7%
O=C(NC(=S)N1CCCc2ccccc21)c1ccc(Cl)cc1,14.6%,26.5%,6.75µM*,u,16.3%
Cc1ccc(OCc2cnc(Cl)s2)c(C)c1,3.9%,-0.1%,10.7µM*,-0.1%,19.2%
Cc1cc(NC(=O)CSc2nc3c(sc4ccccc43)c(=O)n2CCCN2CCOCC2)n[nH]1,4.6%,-20.2%,2.8%,35.5µM*,6.6%
COc1ccc(Cl)cc1Nc1ccc2cc(S(=O)(=O)N3CCCCC3)ccc2n1,x,x,5.9%,x,x
O=c1c(Cl)c(N2CCN(c3ccc(F)cc3)CC2)cnn1-c1nc2ccccc2s1,29.4%,u,19µM*,12.6µM*,u
Nc1nnc(SCC(=O)Nc2cccnc2Cl)s1,2.1%,-6.2%,-8.2%,x,-3.5%
CCOC(=O)N/N=C/c1c(C)nn(-c2cccc(C(F)(F)F)c2)c1Cl,-24.0%,-24.8%,-3.8%,-66.2%,0.5%
Cc1ccc(NC(=S)N2CCCC(c3nc4ccc(C)cc4[nH]3)C2)c(C)c1 (stereo not given),1.0%,0.2%,-8.0%,-4.5%,-7.2%

# Bioassay records deposited in PubChem BioAssay by National Center for Advancing Translational Sciences (NCATS).
